# Source: PubChem BioAssay (National Center for Advancing Translational Sciences (NCATS))
# An excerpt weighted towards active compounds, which were near 2.8% of everything screened.
# S16 F2sN tox = Cell viability qHTS assay in S16 Pmp22-F2sN cells. S16 Pmp22-F2sN Schwann cells viability, CellTiter-Glo, 24 h. Potency, µM (series often up to 57.5 µM), hits mostly cytotoxic. 0.48% of 43,000 active. AID 1508642, 2021; note: nearly all actives have a fitted effect of over 65% in size
#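 S16 Schwann cells carrying the Pmp22-F2sN reporter, seeded in 1536-well format, were exposed to library compounds for 24 h at 37C. Viability was read as CellTiter-Glo luminescence after 15 min at room temperature.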
# pS6 MEF inh = Acumen qHTS Assay for Inhibitors of the mTORC1 Signaling Pathway in MEF (Tsc2-/-, p53-/-) Cells: Sytravon; Potency, µM (highest dose often 38.3 µM), most hits filed as inhibitors; AID 493208, 2011; 0.78% of 44,000 active; Tsc2-/- p53-/- MEF, phospho-rpS6 immunofluorescence/PI, 24 h; note: nearly all actives have a fitted effect of over 50% in size
#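 Cell-based qHTS: Tsc2-/- p53-/- MEF, 24 h cpd, 37 °C; fix/perm, anti-phospho-S6 Alexa-488 + PI; Acumen 488 nm scan; pS6/PI ratio, % positive cells; rapamycin 7.5 nM = inhibition ref; PI count = viability.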
# PMP22 txn prim = Cell-based coincidence reporter assay to measure PMP22 gene transcription in S16 Pmp22-F2sN cells - Primary screen. S16 Pmp22-F2sN Schwann cells (luciferase reporters placed in the Pmp22 gene), FLuc/NLuc coincidence luminescence, 24 h. Potency, µM (titrated, usually from 57.5 µM), most hits filed as inhibitors. 2% of 43,000 active. AID 1508649, 2021; active = clear falling dose curves in both reporters; inconclusive = both reporters move, but less clearly or upward; inactive = either reporter flat; the % is the NLuc reporter signal
#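 Transcriptional readout in edited S16(c9) cells: two luciferases reported from the Pmp22 locus, measured in turn after 24 h compound incubation.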
# GALC G270D up = A Novel Cell-Based Assay to Identify Small Molecules for B -Galactocerebrosidase | 145M-Twi-hGALC-G270D cells (Twitcher mouse brain line with human GALC G270D), HMU-beta-Gal fluorescence, 48 h | Potency, µM (series often up to 57.5 µM), usual class: activators | 0.1% of 45,000 active | AID 1159614, 2016; note: nearly all actives have a fitted effect of over 65% in size
# Target sequence (P54803 whole entry G286D): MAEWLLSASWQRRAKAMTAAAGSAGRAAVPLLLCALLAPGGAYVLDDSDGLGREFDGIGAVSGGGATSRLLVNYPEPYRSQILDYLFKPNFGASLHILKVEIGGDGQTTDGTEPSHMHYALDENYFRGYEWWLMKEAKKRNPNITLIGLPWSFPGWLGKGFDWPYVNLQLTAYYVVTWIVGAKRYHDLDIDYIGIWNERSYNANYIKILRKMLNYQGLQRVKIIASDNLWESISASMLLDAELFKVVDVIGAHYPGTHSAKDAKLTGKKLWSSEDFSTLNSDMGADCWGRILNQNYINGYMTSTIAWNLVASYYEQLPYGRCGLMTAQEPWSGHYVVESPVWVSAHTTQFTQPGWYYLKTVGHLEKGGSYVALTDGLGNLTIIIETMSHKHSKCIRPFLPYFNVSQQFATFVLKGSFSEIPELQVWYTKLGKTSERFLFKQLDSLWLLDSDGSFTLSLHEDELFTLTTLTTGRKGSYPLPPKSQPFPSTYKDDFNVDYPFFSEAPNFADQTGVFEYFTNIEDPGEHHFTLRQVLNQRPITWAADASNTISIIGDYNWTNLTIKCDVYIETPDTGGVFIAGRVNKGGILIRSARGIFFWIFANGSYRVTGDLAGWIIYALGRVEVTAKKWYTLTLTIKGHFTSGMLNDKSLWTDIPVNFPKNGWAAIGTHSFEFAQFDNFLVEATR
#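 Fluorogenic HMU-b-Gal hydrolysis (0.1 mM final, pH 5.2 citrate-phosphate with 1 mg/mL sodium taurocholate; carbonate stop buffer) measures mutant GALC activity after compound treatment of live 145M-Twi Twitcher brain cells stably carrying human GALC-G270D, with wild-type GALC line alongside; activation sought.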
# A number is an active result; - = inactive; ? = inconclusive; . = no result given. Unless noted, calls come from the whole dose curve; as a rule, active = well fitted curve in the direction sought with a large enough effect; inconclusive = small, poorly fitted or top-dose-only effect, or another doubt; inactive = no such curve, though single readings can be large; an effect the other way counts as inactive or inconclusive.
SMILES,S16 F2sN tox,pS6 MEF inh,PMP22 txn prim,GALC G270D up
CCCN(CCC)CC(O)Cn1cc(/C=C/C(=O)c2ccc(OCC)cc2)c2ccccc21 (stereo not given),?,?,?,35.5µM
CCOC(=O)c1c(N)n(-c2cccc(OC)c2)c2nc3ccccc3nc12,-,-,-,3.98µM
Cc1cc(OCC(=O)NCC2(N3CCN(C)CC3)CCCCC2)cc(C)c1Cl,?,5.85µM,?,-
CC(=O)c1cccc(NS(=O)(=O)c2cc(-c3cnc(C4CC4)o3)ccc2C)c1,?,-,16.8µM,-
CCOCc1cc(CN2CCN(c3cccc(Cl)c3)CC2)c(O)c2ncccc12,?,11.7µM,5.75µM,-
Cc1cc(C)c(NS(=O)(=O)c2ccc(-c3cnc(C4CC4)o3)cc2)c(C)c1,0.794µM,?,?,-
Cc1nc2nc(NC(=O)C(C)C)[nH]n2c(=O)c1Cc1ccccc1,-,-,-,-
CCc1ccc2nc(N3CCC(C(=O)O)CC3)sc2c1,-,-,-,-
COC(=O)c1c(-c2ccc(Cl)cc2)noc1N1CCN(c2ccc(OC)cc2)CC1,?,-,5.97µM,-
CCOc1ccc(S(=O)(=O)NCCc2sc3nc(-c4ccc(C)cc4)nn3c2C)cc1,20µM,-,?,-
Cc1cccc(-n2cnc3cc(C(=O)NC4CCCCCC4)ccc32)c1,?,9.27µM,?,-
O=C(NCc1ccccc1)c1nc(S(=O)(=O)Cc2ccccc2)ncc1Cl,8.9µM,16µM,6.5µM,-
CC(C)(C)OC(=O)N1CCC(c2c(C(=O)NCCN3CCC(Cc4ccccc4)CC3)cnn2-c2cccc(Cl)c2)CC1,25µM,15µM,?,-
CCc1ccc(NCc2cc3cc4c(cc3n(CC(=O)Nc3cccc(OC)c3)c2=O)OCO4)cc1,-,-,?,28.2µM
O=C(CSc1nncn2c1cc1occc12)Nc1ccccc1C(F)(F)F,-,-,-,-
Cc1cccc(C(=O)Nc2c(C(=O)NCc3ccc(Cl)cc3)sc3nc(C)cc(C)c23)c1,?,13.1µM,?,-
COc1cc(CN2CCc3nc(N4CCN(c5ncccn5)CC4)ncc3C2)cc(OC)c1OC,?,-,?,-
COc1cc(S(N)(=O)=O)cc(C(=O)O)c1OC,.,.,.,-
COc1cc(CNc2ccc3[nH]c(=O)[nH]c3c2)cc(Br)c1OCc1ccc(F)cc1,?,-,1.89µM,-
Cc1ccc(NS(=O)(=O)c2cc(-c3cnc(C4CC4)o3)ccc2C)cc1Cl,14.1µM,?,?,-
Cc1cc(C)cc(NC(=O)CSc2nc3c(c(=O)[nH]2)CN(Cc2ccc(F)cc2)CC3)c1,-,-,-,-
COc1ccc(-c2noc(CSc3nnc(-c4ccncc4)n3-c3ccc(OC)cc3)n2)cc1,?,-,2.4µM,-
Cc1ccc(C(=O)Oc2ccc(C(O)CNC(C)(C)C)cc2OC(=O)c2ccc(C)cc2)cc1 (stereo not given),.,.,.,-
CCCCN(C)CCNC(=O)C1CCN(c2nc3ccc(CC)cc3s2)CC1,?,12µM,?,-
CC1=C(C(=O)Nc2ccc(Cl)cc2)C(c2ccccc2)n2ncc(C(=O)Nc3ccccc3)c2N1 (stereo not given),?,?,?,-
SMILES,S16 F2sN tox,pS6 MEF inh,PMP22 txn prim,GALC G270D up
Cc1cccc(C)c1Nc1c(-c2ccccc2Cl)nc2cnccn12,?,-,?,22µM
CCCCNC(=O)c1cc(-c2ccc(OC)cc2)nc2n[nH]c(-c3cccc([N+](=O)[O-])c3)c12,15.8µM,-,?,-
CCOC(=O)c1ccc(Nc2nc3nonc3nc2Nc2cccc(C)c2C)cc1,?,-,11µM,-
CC(C(=O)NCc1cccc(Br)c1)n1ncn2cccc2c1=O (stereo not given),-,0.585µM,-,-
COc1ccc(OC)c(C(=O)CN2C(=O)N(c3ccc(C)cc3)S(=O)(=O)c3ccccc32)c1,-,-,?,-
CC(=O)c1ccc(NC(=O)Cn2cc(S(=O)(=O)Cc3cccc(Cl)c3)c3ccccc32)cc1,-,?,?,-
COCCCNC(=O)c1c(NC(=O)c2nc(S(C)(=O)=O)ncc2Cl)sc2c1CCCC2,3.55µM,-,1.96µM,-
COc1cc(OC)c(NC(=O)c2noc3c2CSc2ccccc2-3)cc1Cl,-,-,-,-
CCOC(=O)C(=O)c1csc(NC=O)n1,.,.,.,-
Cn1c(=O)oc2cc(S(=O)(=O)N3CCC(C(=O)N4CCN(c5ccc(Cl)cc5)CC4)CC3)ccc21,?,-,13.4µM,-
CS(=O)(=O)c1ncc(Cl)c(C(=O)N(Cc2ccc(Cl)cc2)Cc2ccco2)n1,4.5µM,1.8µM,?,-
O=C(NCCc1ccccc1)c1ccc(Nc2nc3ccccc3n3nnnc23)cc1,28.2µM,-,?,-
COc1ccc(-c2nc3sc(CCNS(=O)(=O)c4ccccc4)c(C)n3n2)cc1,-,-,-,-
CCN(CC)CCOC(=O)c1ccc(NC(=O)c2nn(-c3ccc(C)cc3)c(=O)c3c2c2ccccc2n3C)cc1,4.47µM,0.927µM,5.15µM,-
Cc1cccc(C)c1Nc1c(-c2ccccn2)nc2ccc(Cl)cn12,-,-,-,-
COc1cccc(N2CCN(S(=O)(=O)c3ccc(-c4cnc(C5CC5)o4)cc3)CC2)c1,15.8µM,-,?,-
FC(F)(F)c1cccc(Nc2nc3nonc3nc2Nc2ccc(Cl)cc2)c1,8.9µM,?,5.6µM,-
CCCCc1c(C)nc2c(-c3ccc(Cl)cc3)c(C)[nH]n2c1=O,5.01µM,-,11.3µM,-
CCn1c(=N)n(CCOc2ccc(Br)cc2)c2ccccc21,?,13µM,?,-
COc1ccnc2c1CCCCC2S(=O)c1nc2ccccc2[nH]1 (stereo not given),.,.,.,-
COc1ccc(-c2noc(CN3CCN(c4cccc(Cl)c4)CC3)n2)cc1,-,-,-,-
O=C(Nc1ccc(Cl)c(C(F)(F)F)c1)c1cc2nc(-c3ccc4c(c3)OCO4)cc(C(F)(F)F)n2n1,-,-,-,-
Cc1nc2c(-c3ccc(F)cc3)c(C)nn2c(C)c1CCC(=O)NCc1ccc(Cl)cc1,-,-,?,-
CC(=O)c1cc2ccccc2s1,.,.,.,-
Cc1ccc2cc(CN(C)C(=O)c3cccc(Cl)c3)c(=O)[nH]c2c1,-,-,-,-
CN1CCN(C(CNC(=O)C(=O)Nc2cccc(Cl)c2)c2ccc3c(c2)OCO3)CC1 (stereo not given),?,16µM,?,-
CCOC(=O)c1c(N)n(-c2ccc(CC)cc2)c2nc3ccccc3nc12,-,-,?,-
O=C(Nc1ccc2oc(-c3cc(Br)ccc3Cl)nc2c1)c1ccc2ccccc2c1,22.4µM,-,?,-
O=S(=O)(NCC(c1cccs1)S(=O)(=O)c1ccccc1)c1ccc(F)cc1 (stereo not given),20µM,-,?,-
